Inconclusive results are not listed. The source made the active and inactive calls. Unless noted, calls come from the whole dose curve; as a rule, active = well fitted curve in the direction sought with a large enough effect in the repeat runs; inconclusive = weak or mixed curves; inactive = no such curve, though single readings can be large; an effect the other way counts as inactive or inconclusive.
What was measured:
[1] = qHTS assay to identify small molecule antagonists of the estrogen related receptor (ERR) signaling pathway - cell viability counter screen (AID 1224818); note: potency is the fitted concentration of half-maximal effect;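 note: viability measured after 17.5 h of compound exposure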
Outline: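 ERR reporter cells plated 6 h at 37 C/5% CO2, then compounds in DMSO pin-transferred and incubated 17.5 h at 37 C. Viability read as CellTiter-Fluor fluorescence after 30 min at 37 C.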

[2] = qHTS assay to identify small molecule antagonists of the estrogen related receptor (ERR) signaling pathway (AID 1224819; note: nearly all actives have a fitted effect of over 50% in size; note: potency is the fitted concentration of half-maximal effect)
Outline: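 ERR reporter cells were plated at 2,000 cells/well and left 6 h at 37 C/5% CO2 before pin-tool transfer of compounds in DMSO. After 18 h at 37 C, One-Glo was added and luminescence was read 30 min later at room temperature.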

[3] = qHTS assay to identify small molecule agonists of the estrogen related receptor (ERR) signaling pathway (AID 1224820)
Outline: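 ERR reporter cells (NTP line) plated 2,000/well, incubated 6 h at 37 C/5% CO2, then pinned with compounds in DMSO and held 18 h at 37 C. One-Glo added; luminescence read after 30 min at room temperature.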

[4] = system: estrogen-related receptor alpha (ERRalpha) with PGC-1alpha coactivator, human; experiment: qHTS assay to identify small molecule antagonists of the estrogen related receptor signaling pathway with the pleiotropic PPARgamma coactivator (PGC) (AID 1224821; calls by dose curve; note: nearly all actives have a fitted effect of over 50% in size; note: potency is the fitted concentration of half-maximal effect)
Outline: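 Cells engineered for PGC/ERR signalling (line from NTP) were plated 6 h at 37 C/5% CO2, then exposed to DMSO-dissolved compound for 18 h at 37 C. Luciferase activity was read by One-Glo luminescence after 30 min at room temperature.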

[5] = qHTS assay to identify small molecule antagonists of the estrogen related receptor signaling pathway with the pleiotropic PPARgamma coactivator (PGC) cell viability counter screen (AID 1224822; note: potency is the fitted concentration of half-maximal effect)
Outline: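 PGC/ERR cells were seeded at 2,000 cells/well, rested 6 h at 37 C/5% CO2, then given compounds in DMSO by pin tool and incubated 17.5 h at 37 C. Viability came from CellTiter-Fluor fluorescence after 30 min.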

[6] = qHTS assay to identify small molecule agonists of the estrogen related receptor signaling pathway with the pleiotropic PPARgamma coactivator (PGC) (AID 1224823)
Outline: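 PGC/ERR reporter cells were seeded, rested 6 h at 37 C/5% CO2, then exposed to compounds in DMSO by pin transfer for 18 h at 37 C. Luciferase activity was read as luminescence after One-Glo reagent and 30 min at room temperature.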

Measured: Potency

CCN(CC)c1ncnc2c1ncn2[C@@H]1O[C@H](COP(=O)(O)OP(=O)(O)C(Br)(Br)P(=O)(O)O)[C@@H](O)[C@H]1O
inactive: all assays above

COc1ccc(OC)c(C(O)C(C)N)c1 (stereo unspecified)
inactive: all assays above

NC(CCCCCP(=O)(O)O)C(=O)O (stereo unspecified)
inactive: all assays above

O=C(O)Cc1cnc[nH]1
inactive: all assays above

CC(Cc1ccc(OCC(=O)O)cc1)NCC(O)c1cccc(Cl)c1 (stereo unspecified)
inactive: all assays above

CNCCc1ccc(O)c(O)c1
inactive: all assays above

CCCN(CCC)C1CCc2cccc(O)c2C1 (stereo unspecified)
inactive: all assays above

NC(=NCCC[C@H](N)C(=O)O)N[N+](=O)[O-]
inactive: all assays above

COc1ccc2c(c[n+](C)c3c4cc5c(cc4ccc23)OCO5)c1OC
active: [1] 18.1 µM | [2] 9.08 µM | [4] 10.6 µM | [5] 5.11 µM
inactive: [3] | [6]

CC(N)[C@H](O)c1ccc(O)c(O)c1 (stereo partly specified)
inactive: all assays above

C[N+](C)(C)CC#CCOC(=O)Nc1cccc(Cl)c1
inactive: all assays above

CCCN(CCC)C1CCc2ccc(O)cc2C1 (stereo unspecified)
inactive: all assays above

O=C(N[C@H]1CN2CCC1CC2)c1ccc(Cl)cc1
inactive: all assays above

C[N+]1(C)C2CCC1CC(OC(=O)c1c[nH]c3ccccc13)C2 (stereo unspecified)
inactive: all assays above

NC(N)=NOCCC(N)C(=O)O (stereo unspecified)
inactive: all assays above

CC(C)(C)OC(=O)NC1[C@H]2CNC[C@@H]12 (stereo partly specified)
active: [4] 15.5 µM | [5] 20.3 µM
inactive: all other assays above

Reference: PubChem BioAssay (Tox21)
